# In PMC7862700, “An all-to-all approach to the identification of sequence-specific readers for epigenetic DNA modifications on cytosine”:
# Experiments:
# Assay in all cases: DAPPL (digital affinity profiling via proximity ligation, sequencing); 10 mM Tris-HCl pH 7.5, 50 mM NaCl, 1 mM DTT, 4% glycerol, room temperature, 30 min; GST-TFs on glutathione beads, 16-mer random dsDNA library, 0.1% formaldehyde crosslink after washing; high values mean tight binding
# FLI1 = molecular target: T1, FLI1 (Homo sapiens, UniProt Q01543 1-452); details: protein: recombinant; tags: N-terminal GST; dsDNA, one strand shown
# T1 sequence: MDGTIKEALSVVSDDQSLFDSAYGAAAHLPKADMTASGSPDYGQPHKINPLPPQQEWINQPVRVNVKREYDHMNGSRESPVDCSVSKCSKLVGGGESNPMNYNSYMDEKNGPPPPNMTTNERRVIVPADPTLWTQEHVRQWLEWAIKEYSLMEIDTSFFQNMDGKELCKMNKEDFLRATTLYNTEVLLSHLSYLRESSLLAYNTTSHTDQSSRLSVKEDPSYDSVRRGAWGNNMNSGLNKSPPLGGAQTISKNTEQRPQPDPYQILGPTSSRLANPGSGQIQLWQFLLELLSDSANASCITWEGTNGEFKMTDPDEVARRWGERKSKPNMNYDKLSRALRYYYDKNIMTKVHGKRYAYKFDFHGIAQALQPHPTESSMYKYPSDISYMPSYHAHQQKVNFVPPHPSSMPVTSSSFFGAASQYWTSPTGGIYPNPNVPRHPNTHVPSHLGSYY
# Outline: (§1)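 GST fusions of human transcription factors were expressed in yeast and captured with glutathione beads. Once given DNA barcodes and pooled alongside a tag-only sample, they were incubated for 30 min at room temperature with 200 nmole of a random double-stranded 16-mer DNA library in Tris/NaCl/DTT/glycerol buffer, then washed, crosslinked (0.1% formaldehyde), proximity-ligated, PCR-amplified and sequenced on an Illumina NextSeq500. The binding signal of each hexamer is its read frequency for a factor divided by its frequency for the tag-only sample.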
# ELK1 = molecular target: T2, ELK1 (Homo sapiens, UniProt P19419 1-428); details: protein: recombinant; tags: N-terminal GST; dsDNA, one strand shown
# T2 sequence: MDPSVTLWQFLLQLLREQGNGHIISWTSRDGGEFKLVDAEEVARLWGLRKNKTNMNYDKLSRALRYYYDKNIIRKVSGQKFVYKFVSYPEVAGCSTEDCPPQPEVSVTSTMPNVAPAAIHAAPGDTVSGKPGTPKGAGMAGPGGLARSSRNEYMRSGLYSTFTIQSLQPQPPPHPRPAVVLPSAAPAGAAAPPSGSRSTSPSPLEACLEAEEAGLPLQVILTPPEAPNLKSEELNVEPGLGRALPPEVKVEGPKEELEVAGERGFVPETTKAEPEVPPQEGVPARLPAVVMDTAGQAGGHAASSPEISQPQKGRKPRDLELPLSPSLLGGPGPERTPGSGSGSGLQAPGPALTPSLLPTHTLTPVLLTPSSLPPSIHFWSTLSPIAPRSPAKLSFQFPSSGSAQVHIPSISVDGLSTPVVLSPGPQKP
# Outline: as §1
# GABPA = molecular target: T3, GABPA (Homo sapiens, UniProt Q06546 1-454); details: protein: recombinant; tags: N-terminal GST; dsDNA, one strand shown
# T3 sequence: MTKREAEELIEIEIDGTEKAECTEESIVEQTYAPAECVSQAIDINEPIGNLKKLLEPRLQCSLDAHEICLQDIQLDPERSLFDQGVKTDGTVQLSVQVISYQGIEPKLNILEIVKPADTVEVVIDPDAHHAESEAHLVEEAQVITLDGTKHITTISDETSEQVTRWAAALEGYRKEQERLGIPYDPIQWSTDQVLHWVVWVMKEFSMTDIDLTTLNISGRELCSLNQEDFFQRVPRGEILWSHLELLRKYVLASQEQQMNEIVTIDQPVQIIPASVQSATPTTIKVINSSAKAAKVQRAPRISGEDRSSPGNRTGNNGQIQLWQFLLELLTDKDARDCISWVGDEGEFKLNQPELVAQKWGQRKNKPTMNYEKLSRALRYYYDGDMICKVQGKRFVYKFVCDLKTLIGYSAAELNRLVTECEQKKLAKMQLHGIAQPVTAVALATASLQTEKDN
# Outline: as §1
# ERG = molecular target: T4, ERG (Homo sapiens, UniProt P11308 1-479); details: protein: recombinant; tags: N-terminal GST; dsDNA, one strand shown
# T4 sequence: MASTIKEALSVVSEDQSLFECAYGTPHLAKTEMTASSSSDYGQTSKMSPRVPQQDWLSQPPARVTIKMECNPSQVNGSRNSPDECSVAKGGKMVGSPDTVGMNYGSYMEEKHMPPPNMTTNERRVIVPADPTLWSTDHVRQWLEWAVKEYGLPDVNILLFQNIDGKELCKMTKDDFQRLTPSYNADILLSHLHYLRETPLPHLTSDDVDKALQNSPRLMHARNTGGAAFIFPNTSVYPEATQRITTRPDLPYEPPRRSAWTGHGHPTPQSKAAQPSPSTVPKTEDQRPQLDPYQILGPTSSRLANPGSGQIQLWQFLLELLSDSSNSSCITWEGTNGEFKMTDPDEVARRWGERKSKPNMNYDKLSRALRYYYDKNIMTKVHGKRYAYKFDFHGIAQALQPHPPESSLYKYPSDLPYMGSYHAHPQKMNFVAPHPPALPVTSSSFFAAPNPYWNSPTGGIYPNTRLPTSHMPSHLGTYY
# Outline: as §1
# ELF1 = ELF1 (Homo sapiens, UniProt P32519 1-619); details: protein: recombinant; tags: N-terminal GST; dsDNA, one strand shown
# Chain of ELF1 (P32519 whole entry): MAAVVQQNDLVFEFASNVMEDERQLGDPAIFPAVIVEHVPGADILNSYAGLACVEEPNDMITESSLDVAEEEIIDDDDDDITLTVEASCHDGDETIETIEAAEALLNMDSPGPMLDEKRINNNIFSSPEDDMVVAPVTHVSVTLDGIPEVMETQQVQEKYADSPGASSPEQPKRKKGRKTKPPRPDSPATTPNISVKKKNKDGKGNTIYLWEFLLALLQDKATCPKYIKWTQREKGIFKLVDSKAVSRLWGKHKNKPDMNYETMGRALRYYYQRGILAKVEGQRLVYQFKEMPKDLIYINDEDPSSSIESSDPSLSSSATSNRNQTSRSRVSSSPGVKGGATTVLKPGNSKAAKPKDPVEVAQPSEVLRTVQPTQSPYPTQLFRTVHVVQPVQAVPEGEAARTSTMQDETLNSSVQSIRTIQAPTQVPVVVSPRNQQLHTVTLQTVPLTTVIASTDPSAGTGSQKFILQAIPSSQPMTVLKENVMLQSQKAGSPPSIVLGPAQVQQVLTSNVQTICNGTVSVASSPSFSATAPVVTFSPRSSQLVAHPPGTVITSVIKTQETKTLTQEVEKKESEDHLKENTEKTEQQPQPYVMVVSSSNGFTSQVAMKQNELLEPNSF
# Outline: as §1
# EHF = molecular target: T5, EHF (Homo sapiens, UniProt Q9NZC4 1-300); details: protein: recombinant; tags: N-terminal GST; dsDNA, one strand shown
# T5 sequence: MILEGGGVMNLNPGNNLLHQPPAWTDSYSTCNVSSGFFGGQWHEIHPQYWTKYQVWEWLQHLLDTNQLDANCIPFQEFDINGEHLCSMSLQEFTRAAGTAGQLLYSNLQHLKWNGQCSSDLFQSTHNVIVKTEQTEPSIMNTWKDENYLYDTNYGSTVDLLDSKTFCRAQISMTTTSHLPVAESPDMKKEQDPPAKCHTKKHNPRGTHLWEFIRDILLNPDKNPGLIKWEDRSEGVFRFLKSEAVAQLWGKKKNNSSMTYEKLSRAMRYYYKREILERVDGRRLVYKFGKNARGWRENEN
# Outline: as §1
# SPI1 = SPI1 (Homo sapiens, UniProt P17947 1-270); details: protein: recombinant; tags: N-terminal GST; dsDNA, one strand shown
# Outline: as §1
# SPIB = SPIB (Homo sapiens, UniProt Q01892 1-262); details: protein: recombinant; tags: N-terminal GST; dsDNA, one strand shown
# Chain of SPIB (Q01892 whole entry): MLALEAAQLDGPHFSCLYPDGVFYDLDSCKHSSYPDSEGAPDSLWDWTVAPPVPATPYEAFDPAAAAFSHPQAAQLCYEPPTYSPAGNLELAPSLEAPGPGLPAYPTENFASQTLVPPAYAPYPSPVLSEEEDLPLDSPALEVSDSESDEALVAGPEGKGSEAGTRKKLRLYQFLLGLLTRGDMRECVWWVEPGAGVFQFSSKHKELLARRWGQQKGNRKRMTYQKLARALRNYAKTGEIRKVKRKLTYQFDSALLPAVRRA
# Outline: as §1
# ELK3 = molecular target: T6, ELK3 (Homo sapiens, UniProt P41970 1-407); details: protein: recombinant; tags: N-terminal GST; dsDNA, one strand shown
# T6 sequence: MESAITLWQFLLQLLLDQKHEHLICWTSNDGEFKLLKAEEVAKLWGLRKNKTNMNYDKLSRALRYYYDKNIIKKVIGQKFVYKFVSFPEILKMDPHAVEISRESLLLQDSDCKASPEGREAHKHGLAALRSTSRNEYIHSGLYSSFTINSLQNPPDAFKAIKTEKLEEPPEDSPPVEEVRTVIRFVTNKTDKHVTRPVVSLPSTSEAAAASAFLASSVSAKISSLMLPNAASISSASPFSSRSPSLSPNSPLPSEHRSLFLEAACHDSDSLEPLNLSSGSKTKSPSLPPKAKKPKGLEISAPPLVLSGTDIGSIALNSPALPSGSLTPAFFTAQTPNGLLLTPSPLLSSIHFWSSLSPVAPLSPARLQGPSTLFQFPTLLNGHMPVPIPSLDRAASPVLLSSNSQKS
# Outline: as §1
# FEV = molecular target: T7, FEV (Homo sapiens, UniProt Q99581 1-238); details: protein: recombinant; tags: N-terminal GST; dsDNA, one strand shown
# T7 sequence: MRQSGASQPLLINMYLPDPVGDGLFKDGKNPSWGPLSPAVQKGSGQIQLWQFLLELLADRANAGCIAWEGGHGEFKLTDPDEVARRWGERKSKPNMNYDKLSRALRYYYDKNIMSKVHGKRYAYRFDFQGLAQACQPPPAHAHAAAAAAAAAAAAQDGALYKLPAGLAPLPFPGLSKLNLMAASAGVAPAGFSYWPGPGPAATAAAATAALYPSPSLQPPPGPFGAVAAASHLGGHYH
# Outline: as §1
# ETV5 = ETV5 (Homo sapiens, UniProt P41161 1-510); details: protein: recombinant; tags: N-terminal GST; dsDNA, one strand shown
# Chain of ETV5 (P41161 whole entry): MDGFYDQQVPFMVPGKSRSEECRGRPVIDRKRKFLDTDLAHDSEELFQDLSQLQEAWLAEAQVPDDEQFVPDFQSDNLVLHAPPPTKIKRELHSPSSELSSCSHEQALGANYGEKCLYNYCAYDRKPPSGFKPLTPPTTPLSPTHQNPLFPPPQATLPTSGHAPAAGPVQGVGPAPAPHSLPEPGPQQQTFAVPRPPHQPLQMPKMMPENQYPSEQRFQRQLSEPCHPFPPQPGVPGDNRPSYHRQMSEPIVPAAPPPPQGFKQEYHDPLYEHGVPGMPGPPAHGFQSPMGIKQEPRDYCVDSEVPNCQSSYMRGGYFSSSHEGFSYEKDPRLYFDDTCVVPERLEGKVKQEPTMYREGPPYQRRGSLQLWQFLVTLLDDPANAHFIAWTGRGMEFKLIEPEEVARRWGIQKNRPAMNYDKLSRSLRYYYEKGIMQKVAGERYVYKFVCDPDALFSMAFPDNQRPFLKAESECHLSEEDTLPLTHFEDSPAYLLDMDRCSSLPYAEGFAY
# Outline: as §1
# HSF1 = HSF1 (Homo sapiens, UniProt Q00613 1-529); details: protein: recombinant; tags: N-terminal GST; chain copies: 3; dsDNA, one strand shown
# Chain of HSF1 (Q00613 whole entry): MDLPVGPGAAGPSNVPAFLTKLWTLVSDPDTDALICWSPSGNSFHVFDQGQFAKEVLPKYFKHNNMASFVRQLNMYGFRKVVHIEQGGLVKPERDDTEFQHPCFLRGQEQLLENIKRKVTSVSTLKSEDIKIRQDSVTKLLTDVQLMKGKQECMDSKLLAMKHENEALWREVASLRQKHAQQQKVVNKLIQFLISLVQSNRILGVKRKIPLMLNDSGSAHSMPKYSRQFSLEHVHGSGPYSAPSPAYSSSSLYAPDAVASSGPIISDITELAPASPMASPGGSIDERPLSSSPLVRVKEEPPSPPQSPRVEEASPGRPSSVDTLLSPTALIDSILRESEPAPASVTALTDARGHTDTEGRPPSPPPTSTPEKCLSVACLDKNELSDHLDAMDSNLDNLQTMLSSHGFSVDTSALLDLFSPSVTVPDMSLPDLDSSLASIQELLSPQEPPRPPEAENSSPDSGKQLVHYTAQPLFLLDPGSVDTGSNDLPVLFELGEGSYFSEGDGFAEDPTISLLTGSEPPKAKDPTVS
# Outline: as §1
# SPIC = molecular target: T8, SPIC (Homo sapiens, UniProt Q8N5J4 1-248); details: protein: recombinant; tags: N-terminal GST; dsDNA, one strand shown
# T8 sequence: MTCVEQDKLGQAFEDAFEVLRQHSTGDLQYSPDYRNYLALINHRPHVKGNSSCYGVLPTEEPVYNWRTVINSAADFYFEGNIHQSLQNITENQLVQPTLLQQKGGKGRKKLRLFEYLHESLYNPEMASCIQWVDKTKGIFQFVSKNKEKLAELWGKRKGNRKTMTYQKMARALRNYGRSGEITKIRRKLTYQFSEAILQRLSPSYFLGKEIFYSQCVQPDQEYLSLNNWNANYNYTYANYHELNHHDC
# Outline: as §1
# ELF4 = ELF4 (Homo sapiens, UniProt Q99607 1-663); details: protein: recombinant; tags: N-terminal GST; dsDNA, one strand shown
# Chain of ELF4 (Q99607 whole entry): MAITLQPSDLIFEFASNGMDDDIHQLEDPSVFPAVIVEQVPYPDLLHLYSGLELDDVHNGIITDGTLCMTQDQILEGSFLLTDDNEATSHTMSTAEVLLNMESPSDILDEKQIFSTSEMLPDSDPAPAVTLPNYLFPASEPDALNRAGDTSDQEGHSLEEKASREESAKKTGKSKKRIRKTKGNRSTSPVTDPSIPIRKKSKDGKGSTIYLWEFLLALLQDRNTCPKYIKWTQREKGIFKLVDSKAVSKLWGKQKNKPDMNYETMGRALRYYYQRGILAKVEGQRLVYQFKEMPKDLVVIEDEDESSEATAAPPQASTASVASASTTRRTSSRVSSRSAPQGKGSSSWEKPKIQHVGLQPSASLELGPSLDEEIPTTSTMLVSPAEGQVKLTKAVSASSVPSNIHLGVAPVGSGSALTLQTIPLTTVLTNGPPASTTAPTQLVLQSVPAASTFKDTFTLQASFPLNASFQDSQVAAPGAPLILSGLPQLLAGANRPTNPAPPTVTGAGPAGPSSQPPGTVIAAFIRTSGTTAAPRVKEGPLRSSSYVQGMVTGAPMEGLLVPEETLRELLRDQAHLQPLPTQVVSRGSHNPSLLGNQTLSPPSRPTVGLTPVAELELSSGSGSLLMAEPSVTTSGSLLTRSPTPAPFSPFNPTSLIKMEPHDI
# Outline: as §1
# ELK4 = molecular target: T9, ELK4 (Homo sapiens, UniProt P28324-2 1-405); details: protein: recombinant; tags: N-terminal GST; dsDNA, one strand shown
# T9 sequence: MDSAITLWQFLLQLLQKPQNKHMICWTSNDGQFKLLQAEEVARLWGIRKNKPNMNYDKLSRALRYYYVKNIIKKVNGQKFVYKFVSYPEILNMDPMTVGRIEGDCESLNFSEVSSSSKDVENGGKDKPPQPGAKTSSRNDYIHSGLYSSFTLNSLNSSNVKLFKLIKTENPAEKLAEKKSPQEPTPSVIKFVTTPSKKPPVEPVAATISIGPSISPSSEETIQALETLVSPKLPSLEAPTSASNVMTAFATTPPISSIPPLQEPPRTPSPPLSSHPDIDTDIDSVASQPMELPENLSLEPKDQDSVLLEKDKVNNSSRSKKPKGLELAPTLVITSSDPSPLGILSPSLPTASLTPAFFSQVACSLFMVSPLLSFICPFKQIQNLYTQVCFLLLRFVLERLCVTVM
# Outline: as §1
# ETV2 = molecular target: T10, ETV2 (Homo sapiens, UniProt O00321 1-342); details: protein: recombinant; tags: N-terminal GST; dsDNA, one strand shown
# T10 sequence: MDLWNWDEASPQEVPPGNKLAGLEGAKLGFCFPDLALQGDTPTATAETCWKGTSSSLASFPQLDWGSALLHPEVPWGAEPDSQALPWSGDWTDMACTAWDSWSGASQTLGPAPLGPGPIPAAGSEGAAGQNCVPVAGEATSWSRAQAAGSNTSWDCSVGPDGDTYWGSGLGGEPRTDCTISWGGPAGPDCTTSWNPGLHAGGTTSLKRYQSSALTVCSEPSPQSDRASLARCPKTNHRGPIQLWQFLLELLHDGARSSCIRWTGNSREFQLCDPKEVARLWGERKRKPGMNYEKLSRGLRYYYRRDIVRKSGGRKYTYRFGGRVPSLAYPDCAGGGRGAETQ
# Outline: as §1
# ELF3 = molecular target: T11, ELF3 (Homo sapiens, UniProt P78545 1-371); details: protein: recombinant; tags: N-terminal GST; dsDNA, one strand shown
# T11 sequence: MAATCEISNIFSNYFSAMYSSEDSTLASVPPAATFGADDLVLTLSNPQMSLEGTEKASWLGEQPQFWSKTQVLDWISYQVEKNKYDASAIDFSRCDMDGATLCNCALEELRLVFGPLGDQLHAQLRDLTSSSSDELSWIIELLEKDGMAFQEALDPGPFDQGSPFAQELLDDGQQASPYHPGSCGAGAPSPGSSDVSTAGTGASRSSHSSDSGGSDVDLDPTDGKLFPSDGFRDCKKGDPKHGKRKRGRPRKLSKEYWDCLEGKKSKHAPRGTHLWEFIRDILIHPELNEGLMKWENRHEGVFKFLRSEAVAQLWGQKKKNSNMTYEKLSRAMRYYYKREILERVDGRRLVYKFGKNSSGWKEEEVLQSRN
# Outline: as §1
# CRX = CRX (Homo sapiens, UniProt O43186 1-299); details: protein: recombinant; tags: N-terminal GST; dsDNA, one strand shown
# Chain of CRX (O43186 whole entry): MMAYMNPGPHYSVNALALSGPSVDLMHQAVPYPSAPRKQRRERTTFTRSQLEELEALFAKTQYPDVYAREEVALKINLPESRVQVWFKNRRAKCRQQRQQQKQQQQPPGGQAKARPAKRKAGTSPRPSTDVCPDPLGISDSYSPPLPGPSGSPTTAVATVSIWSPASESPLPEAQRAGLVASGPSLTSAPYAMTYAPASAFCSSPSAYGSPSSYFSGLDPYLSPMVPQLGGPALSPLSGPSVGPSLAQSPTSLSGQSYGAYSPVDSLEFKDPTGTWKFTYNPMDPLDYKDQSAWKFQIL
# Outline: as §1
# ETV1 = ETV1 (Homo sapiens, UniProt P50549 1-477); details: protein: recombinant; tags: N-terminal GST; dsDNA, one strand shown
# Chain of ETV1 (P50549 whole entry): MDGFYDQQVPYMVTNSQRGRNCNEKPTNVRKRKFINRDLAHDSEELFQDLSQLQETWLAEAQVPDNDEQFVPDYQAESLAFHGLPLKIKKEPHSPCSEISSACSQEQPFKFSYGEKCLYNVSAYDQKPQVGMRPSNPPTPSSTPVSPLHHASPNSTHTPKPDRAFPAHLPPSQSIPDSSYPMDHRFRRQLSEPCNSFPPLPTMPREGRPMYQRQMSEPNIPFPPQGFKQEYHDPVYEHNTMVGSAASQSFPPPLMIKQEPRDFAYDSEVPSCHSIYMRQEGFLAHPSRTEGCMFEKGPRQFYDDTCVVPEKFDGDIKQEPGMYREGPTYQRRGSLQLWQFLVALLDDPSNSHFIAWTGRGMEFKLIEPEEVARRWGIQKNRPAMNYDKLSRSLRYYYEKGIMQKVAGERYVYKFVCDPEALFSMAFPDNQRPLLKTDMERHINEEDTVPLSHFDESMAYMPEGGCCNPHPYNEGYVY
# Outline: as §1
sequence,measurement,setting,value
ATGCTT,binding signal,FLI1,"1.35 fold enrichment (6-mer frequency, TF over GST control)"
same,binding signal,ELK1,"1.42 fold enrichment (6-mer frequency, TF over GST control)"
same,binding signal,GABPA,"1.26 fold enrichment (6-mer frequency, TF over GST control)"
same,binding signal,ERG,"1.32 fold enrichment (6-mer frequency, TF over GST control)"
same,binding signal,ELF1,"1.27 fold enrichment (6-mer frequency, TF over GST control)"
same,binding signal,EHF,"1.29 fold enrichment (6-mer frequency, TF over GST control)"
same,binding signal,SPI1,"1.24 fold enrichment (6-mer frequency, TF over GST control)"
same,binding signal,SPIB,"1.4 fold enrichment (6-mer frequency, TF over GST control)"
same,binding signal,ELK3,"1.36 fold enrichment (6-mer frequency, TF over GST control)"
same,binding signal,FEV,"1.2 fold enrichment (6-mer frequency, TF over GST control)"
same,binding signal,ETV5,"1.29 fold enrichment (6-mer frequency, TF over GST control)"
same,binding signal,HSF1,"1.23 fold enrichment (6-mer frequency, TF over GST control)"
same,binding signal,SPIC,"1.6 fold enrichment (6-mer frequency, TF over GST control)"
same,binding signal,ELF4,"1.3 fold enrichment (6-mer frequency, TF over GST control)"
same,binding signal,ELK4,"1.45 fold enrichment (6-mer frequency, TF over GST control)"
same,binding signal,ETV2,"1.29 fold enrichment (6-mer frequency, TF over GST control)"
same,binding signal,ELF3,"1.35 fold enrichment (6-mer frequency, TF over GST control)"
same,binding signal,CRX,"1.24 fold enrichment (6-mer frequency, TF over GST control)"
same,binding signal,ETV1,"1.3 fold enrichment (6-mer frequency, TF over GST control)"
